# Reference: PubChem BioAssay (NCATS)
# Records with an inconclusive call do not appear. The source made the active and inactive calls. Unless noted, the call rests on the fitted dose curve.
# Assays:
# [1] = molecular target: Nuclear receptor subfamily 1 group I member 2 (Homo sapiens) (UniProt O75469); assay: Dual reporter qHTS for agonist of Pregnane X Receptor (hPXR) against the NCATS DSHEA and TCM libraries: Luminescence readout (AID 1920059; active means well fitted curve in the direction sought with a large enough effect; an effect the other way counts as inactive or inconclusive; further: 0% is about no effect); conditions: hPXR dual reporter cells, luciferase luminescence agonist; series mostly up to 40 µM
# Chain of Nuclear receptor subfamily 1 group I member 2 (Homo sapiens) (O75469 whole entry, looked up): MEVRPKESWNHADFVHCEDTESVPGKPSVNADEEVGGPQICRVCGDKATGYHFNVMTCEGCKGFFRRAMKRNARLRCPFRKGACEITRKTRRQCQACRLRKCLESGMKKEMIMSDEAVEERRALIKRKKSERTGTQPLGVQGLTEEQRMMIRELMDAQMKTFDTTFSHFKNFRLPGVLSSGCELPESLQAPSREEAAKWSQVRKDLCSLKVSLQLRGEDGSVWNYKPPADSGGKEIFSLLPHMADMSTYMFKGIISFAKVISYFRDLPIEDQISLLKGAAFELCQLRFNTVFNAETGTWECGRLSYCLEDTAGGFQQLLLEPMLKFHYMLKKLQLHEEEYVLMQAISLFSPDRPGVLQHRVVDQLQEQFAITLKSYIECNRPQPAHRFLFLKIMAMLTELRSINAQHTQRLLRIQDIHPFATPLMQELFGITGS
# How it was run: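 hPXR-Luc HepG2 cells, 2000/well in 5% charcoal-stripped FBS medium, attached 5 h, then exposed 24 h at 37C to compounds. Viability by CellTiter-Fluor, then luciferase luminescence with ONE-Glo.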
# [2] = molecular target: Nuclear receptor subfamily 1 group I member 2 (Homo sapiens) (UniProt O75469); assay: Dual reporter qHTS for antagonist of Pregnane X Receptor (hPXR) against the NCATS DSHEA and TCM libraries: Luminescence Readout (AID 1920060; active means well fitted curve in the direction sought with a large enough effect; an effect the other way counts as inactive or inconclusive;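 further: HepG2 cells carrying hPXR luciferase reporter stimulated with rifampicin at 2 µM; 0% is about no effect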); conditions: hPXR dual reporter cells, luciferase luminescence, antagonist mode; series mostly up to 40 µM
# How it was run: (§1)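 hPXR-Luc HepG2 cells exposed 24 h at 37 C to compounds with 2 uM rifampicin in antagonist mode; luciferase luminescence measured by ONE-Glo, with CellTiter-Fluor viability read beforehand.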
# [3] = Dual reporter qHTS for antagonist of Pregnane X Receptor (hPXR) against the NCATS DSHEA and TCM libraries: Fluorescence Readout (AID 1920061; active means well fitted curve in the direction sought with a large enough effect; an effect the other way counts as inactive or inconclusive; further: 0% is about no effect); conditions: PXR dual reporter cells, antagonist mode; series mostly up to 40 µM
# How it was run: as §1
# [4] = qHTS drug screen for cell cycle checkpoint inhibitors in PARPi-resistant BRCA-mutant ovarian cancer cell lines. (AID 1963452); conditions: PEO1/OlaR viability, CellTiter-Glo luminescence, 96 h; for Z-AUC: stronger effect = lower value; further: potency means the concentration at half of the fitted maximal effect
# How it was run: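 PEO1, PEO4 and PEO1/OlaR ovarian cancer cells, 600 per well, exposed 96 h at 37C to a dilution series. Viability read by CellTiter-Glo luminescence, normalized to DMSO and empty wells; activity summarized as Z-AUC.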
# [5] = qHTS for identification of novel therapeutic agents for treatment of microphthalmiaassociated transcription factor (MiT) renal cell carcinoma (RCC) (AID 1963991); conditions: CellTiter-Glo, 48 h; for z-score: stronger effect = lower value; further: potency means the concentration at half of the fitted maximal effect
# How it was run: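 Three TFE3-fusion RCC lines (UOK109, UOK124, UOK145), 500 cells/well in complete medium, were treated with MIPE 4.0 compounds for 48 hours at 37 C. Viability was by CellTiter-Glo luminescence, normalized to DMSO (100%) and empty wells (0%); curves fitted over 11 concentrations.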
# [6] = qHTS profiling for inhibitors of Plasmodium falciparum proliferation (AID 504749; active means well fitted curve in the direction sought with a large enough effect; an effect the other way counts as inactive or inconclusive; further: nearly all actives have a fitted effect of over 60% in size; further: potency means the concentration at half of the fitted maximal effect;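 on activity, negative = inhibition: 0% = DMSO vehicle and full inhibition = artemisinin control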); conditions: P. falciparum in erythrocytes, SYBR Green DNA, 72 h, at 28.7 µM (top of the series)
# How it was run: (§2)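 Readout was DNA-dye fluorescence from lysed cultures, ex 485/em 535 nm. Parasitized red cells had grown 72 h with compound; data scaled between 0.29 uM artemisinin and DMSO wells and corrected using vehicle-only plates.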
# 3D7 = assay: as above; conditions: P. falciparum in erythrocytes, SYBR Green DNA, 72 h; series mostly up to 28.7 µM
# How it was run: as §2
# 7G8 = assay: as above; conditions: P. falciparum in erythrocytes, SYBR Green DNA, 72 h; series mostly up to 28.7 µM
# How it was run: as §2
# AA1029 = assay: as above; conditions: P. falciparum in erythrocytes, SYBR Green DNA, 72 h; series mostly up to 28.7 µM
# How it was run: as §2
# AS120 = assay: as above; conditions: P. falciparum in erythrocytes, SYBR Green DNA, 72 h; series mostly up to 28.7 µM
# How it was run: as §2
# [7] = measured here: PEO1 parental Z-AUC
# [8] = TFE3-RCC UOK109 viability, measured here: UOK109 Z-AUC
# [9] = TFE3-RCC viability, measured here: UOK124 Z-AUC
# [10] = TFE3-RCC viability, measured here: UOK145 Z-AUC
structure (smiles),measurement,setting,value
NC(=O)c1cnccn1,outcome,[1],inactive
same,outcome,[2],inactive
same,outcome,[3],inactive
same,Z-AUC,[4],0.616 (inactive)
same,Z-AUC,[4]; [7],0.733
same,Z-AUC,[4]; measured here: PEO4 Z-AUC,0.41
same,z-score,[5]; [8],0.906
same,z-score,[5]; [9],0.826
same,z-score,[5]; [10],0.673
same,"activity, negative = inhibition",[6]; parasite line A,13.8% (inactive)
same,"activity, negative = inhibition",[6]; parasite line B,12.8% (inactive)
same,Potency,3D7,inactive
same,Potency,7G8,inactive
same,Potency,AA1029,inactive
same,Potency,AS120,inactive
CCN(CC)CCCC(C)Nc1ccnc2cc(Cl)ccc12 (stereo unspecified),Z-AUC,[4],0.106 (inactive)
same,Z-AUC,[4]; [7],0.505
same,Z-AUC,[4]; measured here: PEO4 Z-AUC,0.615
C[C@@H]1CN(Cc2ccc(F)cc2)[C@@H](C)CN1C(=O)c1cc2c(C(=O)C(=O)N(C)C)cn(C)c2cc1Cl,Z-AUC,[4],0.142 (inactive)
same,Z-AUC,[4]; [7],0.03
same,Z-AUC,[4]; measured here: PEO4 Z-AUC,0.299
NC(=O)c1ccc(-c2nc(-c3ccc4c(c3)OCCO4)c(-c3ccccn3)[nH]2)cc1,Z-AUC,[4],0.559 (inactive)
same,Z-AUC,[4]; [7],0.194
same,Z-AUC,[4]; measured here: PEO4 Z-AUC,0.167
CCN(c1ccccc1)c1cc(NC)[n+](C)c(C)n1,Z-AUC,[4],1.35 (inactive)
same,Z-AUC,[4]; [7],1.27
same,Z-AUC,[4]; measured here: PEO4 Z-AUC,1.04
COCCNCCCn1c(C(=O)CF)c(-c2ccc(C)cc2)c2c(N)ncnc21,Z-AUC,[4],0.937 (inactive)
same,Z-AUC,[4]; [7],1.02
same,Z-AUC,[4]; measured here: PEO4 Z-AUC,1.22
CCCS(=O)(=O)Nc1ccc(F)c(C(=O)c2c[nH]c3ncc(-c4ccc(Cl)cc4)cc23)c1F,Z-AUC,[4],0.0673 (inactive)
same,Z-AUC,[4]; [7],-0.745
same,Z-AUC,[4]; measured here: PEO4 Z-AUC,-0.427
CN(C(=O)c1ccc(F)cc1C(F)(F)F)C1CCN(c2nnc(-c3ccnn3C)c3ccccc23)CC1,Z-AUC,[4],-0.541 (inactive)
same,Z-AUC,[4]; [7],-0.599
same,Z-AUC,[4]; measured here: PEO4 Z-AUC,-0.538
CS(=O)(=O)c1ccc(C(=O)Nc2ccc(Cl)c(-c3ccccn3)c2)c(Cl)c1,Z-AUC,[4],0.211 (inactive)
same,Z-AUC,[4]; [7],-0.252
same,Z-AUC,[4]; measured here: PEO4 Z-AUC,-0.353
COc1cc(F)c(F)c(Nc2ccc(I)cc2F)c1NS(=O)(=O)C1(C[C@H](O)CO)CC1,Potency,[4],2.45 µM (active)
same,Z-AUC,[4]; [7],-1.43
same,Z-AUC,[4]; measured here: PEO4 Z-AUC,-1.19
C[C@]1(c2nc3c(C(N)=O)cccc3[nH]2)CCCN1,Z-AUC,[4],0.745 (inactive)
same,Z-AUC,[4]; [7],0.586
same,Z-AUC,[4]; measured here: PEO4 Z-AUC,0.314
C[C@H](NC(=O)Cc1cc(F)cc(F)c1)C(=O)N[C@@H]1C(=O)N(C)c2ccccc2-c2ccccc21,Z-AUC,[4],-0.379 (inactive)
same,Z-AUC,[4]; [7],-0.57
same,Z-AUC,[4]; measured here: PEO4 Z-AUC,-0.563
CC(C)OC(=O)C1=CN(C(=O)c2ccc(F)c(F)c2)CC(C)(C)c2c1[nH]c1ccccc21,Z-AUC,[4],-0.655 (inactive)
same,Z-AUC,[4]; [7],1.12
same,Z-AUC,[4]; measured here: PEO4 Z-AUC,0.385
CC(C)(C)NCC(O)c1ccc(O)c(CO)c1 (stereo unspecified),Z-AUC,[4],0.197 (inactive)
same,Z-AUC,[4]; [7],0.915
same,Z-AUC,[4]; measured here: PEO4 Z-AUC,0.881
Cc1cc2c(F)c(Oc3ncnn4cc(OC[C@@H](C)O)c(C)c34)ccc2[nH]1,Z-AUC,[4],0.786 (inactive)
same,Z-AUC,[4]; [7],0.535
same,Z-AUC,[4]; measured here: PEO4 Z-AUC,0.987
Cc1cc([C@@H](C)Nc2ccccc2C(=O)O)c2nc(N3CCOCC3)cc(=O)n2c1,Z-AUC,[4],0.266 (inactive)
same,Z-AUC,[4]; [7],0.877
same,Z-AUC,[4]; measured here: PEO4 Z-AUC,0.854
O=C1CCCC2=C1C(c1[nH]ncc1Cl)N=C(Nc1nc3ccccc3o1)N2 (stereo unspecified),Z-AUC,[4],0.0101 (inactive)
same,Z-AUC,[4]; [7],0.851
same,Z-AUC,[4]; measured here: PEO4 Z-AUC,0.0586
Cc1cc(Nc2nc(N[C@@H](C)c3ncc(F)cn3)ncc2Cl)n[nH]1,Potency,[4],12.3 µM (active)
CO[C@@H]1[C@H](N(C)C(=O)c2ccccc2)C[C@H]2O[C@]1(C)n1c3ccccc3c3c4c(c5c6ccccc6n2c5c31)C(=O)NC4,Potency,[4],1.55 µM (active)
C#Cc1cccc(Nc2ncnc3cc(OCCOC)c(OCCOC)cc23)c1,Z-AUC,[4],-0.425 (inactive)
same,Z-AUC,[4]; [7],-1.02
same,Z-AUC,[4]; measured here: PEO4 Z-AUC,-0.978
same,Potency,"[5]; TFE3-RCC UOK109 viability, active = Z-AUC below -0.8 in all three lines",0.0526 µM (active)
same,z-score,[5]; [8],-2.56
same,z-score,[5]; [9],-1.06
same,z-score,[5]; [10],-1.55
same,Potency,3D7,8.91 µM (active)
same,Potency,7G8,11.2 µM (active)
same,Potency,AA1029,8.91 µM (active)
same,Potency,AS120,11.2 µM (active)
